We go through 40 molecules from PubChem BioAssay (NCI).

Compounds without any hit were thinned out: in the full panel of roughly 83,000, 20% have a hit.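 A percent growth of 40 corresponds to 60% growth inhibition; 0 means no net growth; -100 means all cells died. Active threshold: below 10.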 Active and inactive are the calls of the source.

This test has as its system SK-OV-3 ovarian. The experiment in a line: NCI-60 one-dose screen, 48 h (100 = growth as untreated, 0 = no growth, -100 = all killed). The note with it: 10 µM unless noted. Here is the method:
Growth inhibition of the SK-OV-3 human tumor cell line is measured as a screen for anti-cancer activity. Cells are grown in 96 well plates and exposed to the test compound for 48 hours. Compounds are tested at a single concentration, which is 10^-5 M for most compounds. The reported endpoint is percent growth (GI% or GIPRCNT), where numbers from 0 - 100% represent growth inhibition, and numbers from -100% - 0 represent cell death. For example, a value of 40 represents 60% growth inhibition. A value of 0 means no net growth occurred over the course of the experiment. A value of -40 indicates 40% of cells at the beginning of the experiment died by the end of the experiment. A value of -100 means all cells are dead at the end of the experiment.
NCI-60 Human Tumor Cell Lines Screen was performed using the standard one-dose NCI protocol, which is described in more detail at https://dtp.cancer.gov/discovery_development/nci-60/default.htm.
Compounds with GIPRCNT values below 10 were considered active. Activity score was based on GIPRCNT using the following formula: […]
Score is 0 for GIPRCNT values of 100 or above, 50 for GIPRCNT values of 0, and 100 for GIPRCNT values of -100.
`O=C1Nc2ccc(Cl)cc2/C1=C/c1ccc(OCC(=O)c2ccc(Br)cc2)cc1`: the growth is 79.9% (inactive). Next, `CCCCCCNC(=O)Oc1ccc(/C(=C(/C)c2ccccc2)c2ccc(OCCN3CCCCCC3)cc2)cc1`: 98.7% (inactive). Next, `CN(C)S(=O)(=O)c1oc(-c2ccccc2)nc1C#N`: 136% (inactive); `CCCCN1C(=O)/C(=c2\sc3n(c2=O)C2C(NN=3)N(CC)C(=O)N2CC)c2cc(Cl)ccc21` (stereo not given): 106% (inactive); `Cn1cc(-c2cc(N)n3nc(-c4cn(C)c5ccc(Cl)cc45)cc3n2)c2cc(Cl)ccc21`: 123% (inactive). On to `O=C1NC(=C(Cl)Cl)/C(=N/S(=O)(=O)N2CCCCC2CC2(C(F)(F)F)N=N2)N1` (stereo not given), for which the growth was 136% (inactive). Next, `CC(C)(C)Nc1nc2c(OCCc3ccccc3)cccn2c1-c1cccc(F)c1`: -17% (active). Next, `OC1CCN(CCCOc2c3ccc(Cl)cc3nc3c2oc2ccc(Cl)cc23)CC1`: 50.8% (inactive); `CC(=O)Oc1ccccc1C(=O)Nc1cc(C(C)C)ccc1C`: 0.738% (active). Next, `COc1ccc(-n2c(SCC(=O)Nc3ccc(-c4nc5ccccc5[nH]4)cc3)nc3ccccc3c2=O)cc1`: 136% (inactive); `C=CCn1c(SCC(=O)c2ccccc2)nnc1-c1c[nH]c2ccccc12`: 120% (inactive); `COc1cccc(-c2nn(-c3ccccc3)cc2-c2ccnc(N3CCN(C(=O)c4ccccc4)CC3)c2)c1`: 118% (inactive). For the molecule `Nc1cc(-c2c[nH]c3ccc(Cl)cc23)nc2cc(-c3c[nH]c4ccc(Cl)cc34)nn12`, the growth is 119% (inactive). Next, `Clc1ccc2c(OCCCN3CCOCC3)c3oc4ccccc4c3nc2c1`: 71.8% (inactive). Next, `COc1ccc(/C=N/Nc2ccnc3cc(Cl)ccc23)cc1Cl`: 123% (inactive).

With `N#Cc1nc(-c2ccccc2)oc1S(=O)(=O)N1CCN(CCc2ccccn2)CC1`, the growth was 137% (inactive). Next, `[Cl][Ru].c1ccc(-c2cccc(-c3ccccn3)n2)nc1.c1ccc(-c2ccnc3c2ccc2c(-c4ccccc4)ccnc23)cc1`: 46.8% (inactive); `O=C(N/N=C/c1ccc[nH]1)c1[nH]c2ccc(Br)cc2c1-c1ccccc1`: 36.7% (inactive). Next, `Cn1ccnc1C(=O)/C=C/c1ccc(NC(=O)Nc2ccccc2)cc1`: 13.3% (inactive).

For the molecule `COc1cc(N=Cc2sc(Nc3nccs3)nc2O)cc(OC)c1OC`, the growth was 104% (inactive).

For `COc1ccc(C(=O)/C=C/c2ccc(Oc3nc(NCCO)nc(N4CCOCC4)n3)c(OC)c2)cc1`, the growth was 108% (inactive).

With `Clc1ccc2c(NCCCN3CCOCC3)c3oc4ccccc4c3nc2c1`, the growth was 97.6% (inactive). Next, `C#Cc1nc(C2=C(C)C(OC(C)=O)/C(=N/OC(C)=O)C2)cs1` (stereo not given): -78.4% (active). Next, `COc1cc2cc(Oc3ccc(NC(=O)c4cccc(C(F)(F)F)c4)cc3)c(C)nc2cc1OCCN1CCCCC1`: 101% (inactive); `CN1C(=S)N(C)C2C1NN=C1SC(c3ccccc3)=CC(=O)N12` (stereo not given): 102% (inactive). Next, `N/C(=N\c1nc2c(Cl)cc(Cl)cc2s1)C(Cl)(Cl)Cl`: 83.8% (inactive); `O=C(Oc1ccc2ccc(=O)oc2c1)c1ccc(Cl)cc1`: 109% (inactive). `Cn1c(SCC(=O)Nc2ccc(-c3nc4ccc([N+](=O)[O-])cc4[nH]3)cc2)nc2ccccc2c1=O`: the growth was 120% (inactive). Next, `COc1cc(/C=C/C(=O)c2ccc(C(F)(F)F)cc2)ccc1Oc1nc(NCCO)nc(N2CCOCC2)n1`: 101% (inactive); `O=C1Nc2ccccc2Oc2ccc(S(=O)(=O)CC3CO3)cc21` (stereo not given): 122% (inactive). Consider `COc1cc(-c2nc3ccc(-c4nnc(SCC(=O)Nc5ccc(C(C)=O)cc5)o4)cc3[nH]2)cc(OC)c1OC`, for which the growth is 112% (inactive).

Turning to `Fc1ccc(-c2nc(C(Cl)Cl)nc3cc(-c4ccccc4)nn23)cc1`, the growth was -28.9% (active).

`CS(=O)(=O)c1ccc(-c2nc3ccccn3c2/C=N/Nc2nc(-c3ccc(Br)cc3)cs2)cc1`: the growth is 140% (inactive). In the case of `COc1cc(/C=C/C(=O)c2cc(OC)c(OC)c(OC)c2)ccc1Oc1nc(NCCO)nc(N2CCOCC2)n1`, the growth was 7.04% (active). Next, `COc1ccc(-c2nn3c(-c4ccccc4F)nnc3s2)cc1`: 84% (inactive). Next, `C#Cc1nc(C2=C(C)C(O)CC2)cs1` (stereo not given): 89% (inactive); `CS(=O)(=O)c1ccc(-n2cc(/C=C/C(=O)c3ccc(NC(=O)CO[N+](=O)[O-])cc3)c(-c3ccc(Cl)cc3)n2)cc1`: 89.7% (inactive). Next, `O=C1C2=C(C(=O)c3c(O)cccc31)C(c1ccco1)c1sc(=O)[nH]c1S2` (stereo not given): 115% (inactive); `COc1cc(-c2nc3ccc(-c4nnc(SCC(=O)Nc5ccc(C(=O)/C=C/c6ccc(Cl)cc6)cc5)o4)cc3[nH]2)cc(OC)c1OC`: 121% (inactive). Turning to `C#C[C@]1(O)CC[C@H]2[C@@H]3CC=C4c5sc(Nc6ccc(Cl)cn6)nc5CC[C@]4(C)[C@H]3CC[C@@]21C`, the growth is 35.9% (inactive).
